Holding throughout (assay): NCI-60 one-dose screen, 48 h (100 = growth as untreated, 0 = no growth, -100 = all killed)
What all share (settings): 10 µM unless noted

Test [1] relates to NCI-H23 lung.
Test [2] has as its system NCI-H226 lung.
The test system of test [3] is NCI-H322M lung.
In test [4] the test system is HOP-62 NSCLC.
In test [5] the test system is NCI-H460 lung.
For test [6], the system named is HOP-92 NSCLC.
In test [7] the test system is NCI-H522 lung.
For test [8], the system named is A549/ATCC NSCLC.
Test [9] has as its system 786-0 renal.
In test [10] the test system is COLO 205 colon.

Each structure is given as a SMILES string. The panel holds about 83,000 compounds, 20% with a hit somewhere; the sample as a whole holds those more often.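 The endpoint reported here, percent growth, reads 100 for growth as untreated, 0 for no net growth and -100 for all cells dead.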 Values without a mark were called inactive. Active and inactive are the calls of the source. The calls were made as follows: active = growth percent below 10; inactive = the rest.

As for `C[C@]12CCc3sc(NCCc4ccccc4)nc3C1=CC[C@@H]1[C@@H]2CC[C@]2(C)C(=O)CC[C@@H]12`, the growth in test [1] was 66.6%; in test [2], 84.1%; in test [3], 91.9%; in test [4], 102%; in [5], 72.8%; in test [6], 66.4%. For the same compound, the growth in test [7] is 44.1%; in test [8] it was 87.8%; in test [9] it was 4.36% (active); in test [10] it was 90.6%.
On to `CC(CO)NC1CCCCC1` (centres undefined), for which the growth was 103% in test [1]; 119% in test [2]; 102% in [3]; 102% in test [4]; 108% in test [5]; 78% in test [6]. The growth is 103% in test [7], 102% in test [8], 100% in test [9] and 113% in [10].
Take `COC1OC(CO)C(O)C(O)[CH]1[Hg][O]C(C)=O` (centres undefined): the growth in [1] is 94.2%; in [2], 100%; in [3], 91.7%; in [4], 102%; in test [5], 94.9%; in [6] it was 123%. Besides, the growth was -42.7% (active) in test [7], 94.9% in test [8] and 106% in test [9].
Take `COc1cccc2c1c(C(=O)C(=O)Nc1cc(C)no1)cn2Cc1ccc(F)cc1`: the growth in test [1] is 78.8%; in [2], 75.5%; in [3], 94.7%; in [4] it was 64.1%; in test [5], 71.3%; in [6] it was 57.4%. The growth was 72.5% in [7], 91.9% in test [8], 64.1% in test [9] and 95.4% in [10].
For `CCCCCCCC[n+]1ccc2ccccc2c1`, the growth in [1] is 36.5%; in [2], 61.4%; in test [3] it was 99.2%; in test [4] it was 77.2%; in [5], 73.9%; in test [6], 52%. Moreover, the growth in test [7] is 29.8%; in test [8], 88.7%; in test [9], 75.5%.
For the compound `O=[N+]([O-])c1cc([N+](=O)[O-])c(Nn2c3ccccc3c3ccccc32)c([N+](=O)[O-])c1`, the growth in test [1] is -3.12% (active); in test [2] it was -1.91% (active); in [3], 2.33% (active); in test [4] it was -11.8% (active); in test [5], 3.43% (active); in [6] it was -28.1% (active). For the same compound, the figures for the growth in test [7], in [8] and in [9] were -25.4% (active), 4.97% (active) and 0.775% (active), respectively.
Turning to `O=C(O)c1c(Cl)n(Cc2ccc(O)cc2)c2ccc(O)cc12`, the growth is 113% in test [1]; 97.2% in test [2]; 96.3% in test [3]; 93.7% in [4]; 106% in [5]; 65% in test [6]. Further, the growth in [7] was 83.4%; in test [8], 103%; in [9], 108%.
Turning to `COc1ccc(/C(C)=C(\c2ccc(OCCN3CCOCC3)cc2)c2ccc(OC(=O)Cc3ccccc3)cc2)cc1`, the growth in [1] was 95.1%; in [2], 110%; in [3] it was 111%; in [4], 108%; in test [5] it was 110%; in [6] it was 105%. Moreover, the growth is 94.9% in test [7], 94.3% in [8] and 104% in test [9].
Regarding `COc1cc(/C=C/[N+](=O)[O-])cc(OC)c1`, the growth in [1] was -47.3% (active); in [2] it was -31.2% (active); in test [3] it was 84.6%; in [4], 35.9%; in [5], 40.6%; in test [6] it was 28.9%. Moreover, the values for the growth in [7], in [8] and in [9] were -40.1% (active), 28.6% and -45.3% (active), respectively.
With `CCc1ccccc1[C@@H]1C[C@]2(C)CCO[C@@H]2OO1`, the growth in test [1] is 104%; in test [2], 102%; in test [3], 105%; in [4], 98.2%; in test [5] it was 107%; in test [6], 92.7%. Besides, the growth in test [7] is 104%; in test [8], 96.8%; in [9] it was 101%; in [10], 118%.
`CCC(CC)CC1(C)CC2(C)CCOC2OO1` (centres undefined): the growth in test [1] is 102%; in [2], 99%; in test [3] it was 109%; in [4] it was 97.9%; in test [5], 108%; in [6], 96.2%. Besides, the growth in test [7] was 90.9%; in test [8], 98.9%; in test [9], 101%; in [10], 118%.
For `CNC12C3C4C1C1C2C3C41C(=O)N[C@H](C(=O)N(C)[C@H](C[C@@H](OC(C)=O)c1nc(C(=O)N[C@@H](Cc2ccccc2)C[C@H](C)C(=O)OC)cs1)C(C)C)C1CC1` (some centres undefined), the growth in test [1] was 7.82% (active); in test [2], 11.2%; in test [3], 48.5%; in test [4], 22.1%; in [5] it was 14.8%; in [6], -15.3% (active). The growth in [7] is -27.4% (active); in test [8], 17.7%; in [9] it was 15.5%; in test [10] it was -46.5% (active).
As for `O=[As](O)(O)c1ccccc1[As](=O)(O)O`, the growth was 99.9% in [1]; 112% in test [2]; 121% in test [3]; 110% in test [4]; 116% in [5]; 95.9% in [6]. The growth in test [7] was 106%; in test [8] it was 91.8%; in test [9], 119%; in [10], 111%.
For the compound `C[C@@]12CC[C@@H](O)C[C@@H]1CC[C@H]1[C@H]2CC[C@@]2(C)[C@H](c3ccc(=O)oc3)CC[C@@]12O`, the growth in test [1] was -50% (active); in test [2], -91.9% (active); in test [3], -45.3% (active); in test [4], -75.3% (active); in test [5] it was -78.7% (active); in [6] it was -13.1% (active). The growth is -26% (active) in test [7], -61.9% (active) in [8], -51.1% (active) in test [9] and -68.1% (active) in test [10].
Take `O=C(Nc1ccncc1F)c1cn(CC2CC2)c2ccccc12`: the growth in [1] was 101%; in test [2] it was 83.7%; in [3], 109%; in test [4] it was 108%; in test [5], 101%; in [6], 123%. Moreover, the growth in test [7] was 92.3%; in test [8], 98.5%; in test [9], 97.6%; in [10] it was 112%.
As for `CC(C)(NC(=O)O[C@@H]1CN2CCC1CC2)c1csc(-c2ccc(F)cc2)n1`, the growth in [1] was 96.3%; in test [2] it was 89.9%; in test [3], 98.9%; in test [4], 99.4%; in test [5] it was 101%; in test [6], 98%. Moreover, the growth in [7] was 95.4%; in test [8], 101%; in test [9], 99.3%; in test [10], 111%.
Take `O=C1CCC2(O)[C@@H]3Cc4ccc(O)c5c4[C@]2(CCN3Cc2ccoc2)C1O5` (some centres undefined): the growth in [1] was 96.7%; in test [2] it was 89.4%; in test [3], 110%; in test [4], 106%; in test [5], 103%; in test [6], 100%. Further, the growth in test [7] was 95.4%; in test [8], 102%; in test [9], 103%; in [10], 105%.
For `COc1ccc(/C=C\c2cc(OC)c(OC)c(OC)c2)cc1NC(=O)/C=C/c1ccc(OC)c(OC)c1`, the growth in [1] is 0.102% (active); in [2], 35.9%; in test [3], 68.2%; in test [4], 39.5%; in test [5] it was 22%; in test [6] it was 115%. Further, the growth in [7] was 11.1%; in [8], 41.7%; in [9], 35.7%; in test [10], -4.78% (active).
`CC(=O)Oc1ccccc1C(=O)NCCC[Se]C#N`: the growth in test [1] is -13.8% (active); in [2] it was -22.8% (active); in [3], 2.65% (active); in [4], -38.8% (active); in [5], 1.89% (active); in [6] it was -18.5% (active). Also, the growth in test [7] is 65.2%; in test [8], 28.2%; in test [9], 104%; in [10] it was 112%.
Regarding `C1CCC([PH+](C2CCCCC2)C2CCCCC2[PH+](C2CCCCC2)C2CCCCC2)CC1.[Au].[CH-]1CCCCC1CC1CCCC[N-]1` (centres undefined), the growth in test [1] was -46.3% (active); in test [2] it was -50.6% (active); in test [3], -42% (active); in [4], -30.6% (active); in [5], -56.4% (active); in [6], -34.4% (active). Besides, the growth in [7] was -40.7% (active); in [8], -44.4% (active); in [9], -89.6% (active); in test [10], -47.7% (active).
Consider `COc1cc2c(cc1OCCCn1c(-c3ccccn3)nc3ccccc31)N=C[C@@H]1CCCN1C2=O`, for which the growth was 15% in test [1]; -62% (active) in test [2]; 25.7% in [3]; 18% in test [4]; -22.7% (active) in [5]; -59.6% (active) in test [6]. Further, the growth in test [7] is -5.46% (active); in test [8], 20%; in [9], -33.7% (active); in test [10] it was 9.33% (active).
Regarding `Nc1ncnc2n[nH]nc12`, the growth in test [1] was 72.7%; in [2], 72.3%; in [3], 42.3%; in test [4], 40%; in test [5], 95.1%; in [6] it was 77.3%. The growth was 34% in test [7], 73.4% in test [8], 56.2% in [9] and 70.5% in [10].
For the compound `CN(C)C(=O)Oc1ccccc1-c1ccccc1`, the growth in test [1] was 102%; in test [2] it was 96.4%; in test [3] it was 111%; in [4], 98.6%; in [5], 109%; in test [6] it was 95.7%. Besides, the growth in test [7] is 101%; in [8] it was 87.7%; in test [9], 106%; in test [10], 103%.
Regarding `COC(=O)[C@@]1(C)CC[C@]2(C)CC[C@]3(C)C4=CC(=O)c5c(cc(O)c(O)c5C)[C@]4(C)CC[C@@]3(C)[C@@H]2C1`, the growth in [1] was 46.9%; in [2] it was 51.1%; in [3] it was 70.6%; in test [4], 71.7%; in [5] it was 31.8%; in test [6], 49.2%. Also, the growth in [7] was 38.5%; in test [8], 38.6%; in [9], 78.6%; in test [10] it was 71.5%.
For `Nc1c(F)cc(-c2nc3cc(F)ccc3[se]2)cc1Br`, the growth in test [1] was 17.4%; in test [2], -16.3% (active); in test [3], 46.9%; in test [4] it was 39.8%; in test [5] it was 3.18% (active); in test [6], 49.7%. The growth was 67.1% in test [7], 22.5% in test [8], 95.4% in [9] and 5.84% (active) in [10].
As for `ClC1=C(Cl)C(Cl)(C2(Cl)C(Cl)=C(Cl)C(Cl)=C2Cl)C(Cl)=C1Cl`, the growth in test [1] was -14.4% (active); in test [2], -81.5% (active); in test [3], 98.3%; in [4] it was 60.4%; in test [5], 67.6%; in [6], -63.5% (active). Besides, the growth is -68.2% (active) in test [7], 45% in [8], -66.4% (active) in test [9] and -68.6% (active) in [10].
As to `C=CCCCCCCCCC(=O)[O-].C=CCCCCCCCCC(=O)[O-].[Zn+2]`, the growth in test [1] was 96.9%; in test [2], 115%; in test [3], 103%; in test [4] it was 119%; in [5] it was 106%; in test [6] it was 72.5%. The growth in [7] is 119%; in test [8], 101%; in test [9], 97.2%; in test [10] it was 127%.

The record behind these values is PubChem BioAssay (NCI).
